Source: PubChem (several laboratories)
Shown are actives, neighbours in structure and some others; about 6.2% of the full set was active somewhere.
AHR activator – activates the human aryl hydrocarbon receptor; activation, % at 5 µM; AHR-responsive luciferase reporter cells, luminescence; P35869; 320,000 compounds, 2.5% hits; in the data active means activation above about 47%;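 further: 0% = vehicle wells and 100% = reference agonist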
Target sequence (P35869 whole entry, looked up): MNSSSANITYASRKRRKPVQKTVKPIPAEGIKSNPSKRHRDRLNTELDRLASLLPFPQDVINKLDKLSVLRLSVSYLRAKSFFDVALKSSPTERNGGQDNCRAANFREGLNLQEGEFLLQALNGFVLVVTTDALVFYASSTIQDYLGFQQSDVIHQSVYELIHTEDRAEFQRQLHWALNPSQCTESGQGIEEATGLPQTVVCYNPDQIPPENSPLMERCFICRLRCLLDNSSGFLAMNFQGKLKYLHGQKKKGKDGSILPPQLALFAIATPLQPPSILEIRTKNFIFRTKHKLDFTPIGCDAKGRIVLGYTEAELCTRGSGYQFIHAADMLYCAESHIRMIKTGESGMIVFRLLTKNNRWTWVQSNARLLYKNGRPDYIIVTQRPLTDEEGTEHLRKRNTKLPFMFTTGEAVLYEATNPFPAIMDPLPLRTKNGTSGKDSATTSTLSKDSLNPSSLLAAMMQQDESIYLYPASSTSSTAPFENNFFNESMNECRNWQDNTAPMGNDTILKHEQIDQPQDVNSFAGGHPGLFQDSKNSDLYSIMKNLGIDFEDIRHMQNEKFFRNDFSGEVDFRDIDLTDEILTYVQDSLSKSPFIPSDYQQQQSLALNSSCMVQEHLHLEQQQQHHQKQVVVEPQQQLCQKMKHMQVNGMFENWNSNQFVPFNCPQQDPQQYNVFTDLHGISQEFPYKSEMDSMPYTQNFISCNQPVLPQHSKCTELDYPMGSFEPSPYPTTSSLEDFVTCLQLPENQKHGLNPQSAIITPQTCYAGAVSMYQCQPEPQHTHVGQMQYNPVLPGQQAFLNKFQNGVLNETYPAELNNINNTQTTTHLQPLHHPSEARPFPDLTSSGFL
NR3A LBD binder – modulators (binders) of human NR3A ligand-binding domain. NR3A LBD differential scanning fluorimetry, Tm shift; 0% = protein alone, 100% = glycine-bound protein. Tm shift relative to glycine control, % at 25 µM. 340,000 compounds, 2.5% hits. AID 1259313;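 active means melting temperature shift of at least 10% of the positive control shift, at one fixed dose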
AI-2 QS mod – Vibrio harveyi AI-2 quorum sensing modulation | AID 2094 | 300,000 compounds, 0.4% hits | activity change, % at 7.5 µM | Vibrio harveyi JMH597 AI-2 luminescence/OD600 ratio, 9 h; stronger effect = lower value; strain lacks LuxN and CqsS sensors; 0 = neutral-control median; in the data active means activity change below about -75%, passing the limit was not always enough;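 further: luminescence divided by OD600 gain over 9 h not by final OD600 alone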
H9c2 protect – modulators protecting cardiomyocytes from myocardial damage. H9c2 cardiomyocytes, H2O2 injury protection, ATPLite, 2 h. protection from H2O2 cell death, % at 20 µM. 360,000 compounds, 0.63% hits;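 active means compounds giving at least 50% protection of heart cells from peroxide-induced death in the single-dose screen, raw or plate-pattern-corrected value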;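 further: 0% = DMSO wells with peroxide and 100% = DMSO wells without peroxide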
SUMO Mot1 rescue – inhibitors of SUMOylation pathway: yeast Mot1-301 growth rescue; 320,000 compounds, 1% hits; growth rescue, % at 18.8 µM; S. cerevisiae Mot1-301 growth rescue, ATP luminescence, 38.5C; percent above DMSO median, 100 means doubled; AID 2716;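 active means every valid replicate shows activation above 250% relative to neutral control wells; inactive means the rest, any valid replicate at or below 250%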;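 further: OY570 slx delta 5 strain wells were the positive control but not used for scaling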
NTR1 ag – NTR1 (human) agonism; NTR1-U2OS beta-arrestin-GFP spot imaging, agonist mode; 330,000 compounds, 0.17% hits; P30989; activation, % at 20 µM;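 active means activation at or above 40% of the spot to cytoplasm intensity ratio, with at least 20 cells analyzed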;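 further: 0% = DMSO without peptide and 100% = 100 nM NTR1 peptide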
* hit, by the source's call.

O=C1C(Oc2ccccc2)C(c2ccc3c(c2)OCO3)N1CCc1ccc(F)cc1 (stereo unspecified) was read as AHR activator 71*, NR3A LBD binder 13*, AI-2 QS mod 12, H9c2 protect 2, SUMO Mot1 rescue 27 and NTR1 ag 6.
`Cn1cc(C(=O)C(=O)N2CCc3ccccc32)c2ccccc21` gave AHR activator 63*, NR3A LBD binder 5, AI-2 QS mod -1, H9c2 protect 2, SUMO Mot1 rescue -1 and NTR1 ag 1.
Cc1ccccc1NC(=O)Nc1ccc2c(c1)OCO2 was read as AHR activator 68*, NR3A LBD binder 8, AI-2 QS mod 9, H9c2 protect -11, SUMO Mot1 rescue -1 and NTR1 ag 0.
For CCc1cc(C(=O)N2CCCC(CO)(Cc3ccc(F)cc3)C2)n(C)n1 (stereo unspecified) the results were AHR activator -2, NR3A LBD binder -3, AI-2 QS mod 8, H9c2 protect -1, SUMO Mot1 rescue 9 and NTR1 ag 0.
Screening Cc1cc(C(=O)CCC(=O)NCc2ccccc2F)c(C)s1 returned AHR activator 3, NR3A LBD binder 0, AI-2 QS mod 34, H9c2 protect 3, SUMO Mot1 rescue -14 and NTR1 ag 2.
Screening Nc1nc(NCCCN2CCOCC2)nc(Nc2cccc(F)c2)c1[N+](=O)[O-] returned AHR activator 7, NR3A LBD binder 0, AI-2 QS mod 16, H9c2 protect 20, SUMO Mot1 rescue -11 and NTR1 ag 1.
`CC(C)COc1ccc(CNC(=S)Nc2ccccc2)cc1Cl` gave AHR activator 36, NR3A LBD binder 15*, AI-2 QS mod -2, H9c2 protect -14, SUMO Mot1 rescue 12 and NTR1 ag 23.
Screening Cc1ccc(CNCc2ccccc2Cl)cc1 returned AHR activator -3, NR3A LBD binder 0, AI-2 QS mod 35, H9c2 protect 6, SUMO Mot1 rescue 212 and NTR1 ag 2.
For COc1ccc(Nc2cc(Nc3cc(OC)c(OC)c(OC)c3)ncn2)cc1 the results were AHR activator 59*, NR3A LBD binder 14*, AI-2 QS mod 20, H9c2 protect 12, SUMO Mot1 rescue 20 and NTR1 ag 1.
Screening C[C@H](CO)N1C[C@H](C)[C@@H](CN(C)C(=O)Nc2ccc(F)cc2)Oc2ncc(-c3ccc(F)cc3)cc2C1=O returned H9c2 protect 8.
`O=C(NCC1CCOCC1)c1ccc(-c2ccc(F)c(F)c2)c2ccoc12` gave H9c2 protect -3.
Screening CC1=CC(=O)C2=C(C)CCC3C(C)C(=O)OC3C12 (stereo unspecified) returned H9c2 protect -9.
For CC(C)(C)OC(=O)NCc1ccc(NC(=O)c2nc[nH]c2C(=O)NCCN(CCNC(=O)c2[nH]cnc2C(=O)Nc2ccc(CNC(=O)OC(C)(C)C)cc2)CCNC(=O)c2[nH]cnc2C(=O)Nc2ccc(CNC(=O)OC(C)(C)C)cc2)cc1 the results were AHR activator 0, NR3A LBD binder 11*, H9c2 protect 0, SUMO Mot1 rescue -3 and NTR1 ag -1.
`C#CCn1c(O)c(N=NC(=O)C(O)c2ccccc2)c2ccccc21` (stereo unspecified) gave AHR activator 67*, NR3A LBD binder -1, AI-2 QS mod 23, H9c2 protect -2, SUMO Mot1 rescue 7 and NTR1 ag 1.
Screening COC(=O)C(OC(=O)c1ccccc1)C(C)Br (stereo unspecified) returned AHR activator 0, NR3A LBD binder 1, H9c2 protect 10, SUMO Mot1 rescue 10 and NTR1 ag 0.
Screening COC(=O)[C@@H](c1ccccc1)N(C)S(=O)(=O)c1cccc(S(=O)(=O)N(C)[C@@H](C(=O)OC)c2ccccc2)c1 returned AHR activator 2, NR3A LBD binder 1, AI-2 QS mod 5, H9c2 protect 0, SUMO Mot1 rescue -8 and NTR1 ag -1.
`COc1cccc2c(SCC(=O)N/N=C/c3ccc(O)c(O)c3)cc(C)nc12` gave AHR activator 12, NR3A LBD binder 4, AI-2 QS mod 7, H9c2 protect 67* and SUMO Mot1 rescue -4.
FC(F)Oc1ccc(NC(=S)Nc2ccc3cn[nH]c3c2)cc1 was read as AHR activator 22, NR3A LBD binder 17*, AI-2 QS mod 33, H9c2 protect 0, SUMO Mot1 rescue -24 and NTR1 ag 5.
